Results reported in the supplement of paper PMC7556523.
Values without a mark were called inactive.

Legend:
[1] = test system: Sporothrix brasiliensis CBS 133006; experiment: growth inhibition relative to untreated control; higher = more growth inhibition (more antifungal activity), active = 80 or more; extreme values may be limits of the assay; conditions: 1 µM; 48 h
Outline: (§1)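 Yeast-form cells of the reference isolates (grown 7 days in brain heart infusion broth with 2% glucose at 36°C) were exposed at 1 x 10^5 CFU/ml to library compounds at a final 1 μM for 48 h at 35°C in 5% CO2. Growth was checked by visual inspection under an inverted light microscope and quantified by spectrophotometric readings. The value is percent growth inhibition relative to untreated control. Runs were in quadruplicate.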

[2] = test system: Sporothrix schenckii ATCC 32286; experiment: as above; conditions: 1 µM; 48 h
Outline: as §1

Structure (SMILES)	growth inhibition [1]	growth inhibition [2] [%]
CC1=Nc2ccc(Cl)cc2C(c2ccccc2)N1CCNC(=O)CN(C)C (centres undefined)	22.8%	0
Cc1ncc(-c2ccnc(Nc3ccc(S(C)(=O)=O)cc3)n2)n1C(C)C	37%	2.5
CCOc1ccccc1NC(C)C(=O)Nc1cc(C(F)(F)F)ccc1N1CCOCC1 (centres undefined)	27.8%	0
CS(=O)(=O)c1ccccc1C(=O)N(Cc1ccccc1)c1ccccc1	13.2%	24
Cc1nc(-c2ccccn2)nc(N(C)CCc2ccccc2)c1Cl	80.8% (active)	34.8
CC(C)(C)OC(=O)N1CCC(Cn2nc(-c3cnc4ccccc4c3)c3c(N)ncnc32)CC1	21.2%	4.5
CCOC(=O)c1cc(-c2csc(Nc3c(C)cc(C)cc3C)n2)on1	10.5%	3.75
COc1ccc(-c2cnc3cnc(-c4cccc(OC(C)C)c4)cn23)cc1	10.2%	12
C[C@]1(COc2ccc(N3CCC(Oc4ccc(OC(F)(F)F)cc4)CC3)cc2)Cn2cc([N+](=O)[O-])nc2O1	7.25%	4.5
COc1cccc(-n2nnnc2S(C)(=O)=O)c1	0%	22.8
Cc1ccc2c(c1C)NC(=O)C21NN=C(c2ccccc2)S1 (centres undefined)	7.25%	4.5
CC(=O)OCC1OC([S-])C(OC(C)=O)C(OC(C)=O)C1OC(C)=O.CCP(CC)CC.[Au+] (centres undefined)	25.5%	55
CC(C)/N=c1\cc2n(-c3ccc(Cl)cc3)c3ccccc3nc-2cc1Nc1ccc(Cl)cc1	7.25%	12.2
Cc1ccc2nc(C)c(-c3ccn(Cc4ccccc4)n3)n2c1	44.8%	36.5
O=C(Nc1ccc(N2CCNCC2)cc1)c1ccn2ncc(-c3cccc(Cl)c3)c2n1	12%	14.5
CCc1ccccc1-n1c(C)cn2c3c(=O)n(C(C(=O)OC)C(C)C)c(=O)n(C)c3nc12 (centres undefined)	15.8%	0
CCCCOC(=O)Nc1cc2nc(C3CCCCC3)[nH]c2cc1N1CCCC1	11%	0
CC(C)(CN)c1nc(-c2ccc(Cl)c(O)c2)c(-c2ccnc(N)n2)[nH]1	7%	21.8
c1cncc(NCc2ccc(-c3cc4ccncc4cc3OC3CCNCC3)s2)c1	20.8%	3
CCOc1ccc(-c2nc(NC(=O)CS(=O)(=O)c3ccccc3)sc2C)cc1	5.25%	0.5
O=C(OCc1ccccc1)N1CCC(c2cc(-c3ccncc3)c(-c3ccc(F)cc3)[nH]2)CC1	5.25%	13.2
CC1COC2(CCN(c3nc(=O)c4cc(C(F)(F)F)cc([N+](=O)[O-])c4s3)CC2)O1 (centres undefined)	15%	1.5
CC(C)(C)c1cc(C(=O)Nc2cccnc2)cc(C(=O)Nc2cccnc2)c1	6%	4
Clc1cccc(CO[C@H]2CCc3ccccc3[C@@H]2n2ccnn2)c1	15.8%	3

Structure (SMILES)	growth inhibition [1]	growth inhibition [2] [%]
CC(C)(C)c1cnc(NC(=O)c2ccccc2O)s1	8%	0
COc1cc(Br)cc2cc(C(=O)Nc3cccc(C(F)(F)F)c3)c(=O)oc12	11.5%	6.75
Cc1noc(C)c1C(=O)N1CCCC(c2[nH]c3c(C)cccc3c2-c2ccncc2)C1 (centres undefined)	7.5%	14
O=C(NCCc1ccn(-c2ccccc2)n1)C1CCCCC1	11.5%	6.25
COc1cc2ncnc(NC3CCN(Cc4ccccc4)CC3)c2cc1OC	8%	0
COc1ccc(N(CCc2cccc(C)n2)C(=O)C2CCCCC2)cc1	5.75%	0
CCOC(=O)NC(=O)c1ccsc1NC(=O)c1nc2ccccc2s1	32.8%	2.25
O=C(c1ccco1)N(CCCn1ccnc1)c1nc2c(Cl)cccc2s1	6%	10.2
c1ccc(Oc2ccc(-c3cncc(-c4ccc5[nH]ccc5c4)n3)cc2)cc1	8%	12.5
Cn1c(=O)c2c(S(C)(=O)=O)snc2n(C)c1=O	9%	13.2
Cc1ccc2cc(C3NC(=O)c4ccccc4N3)c(Cl)nc2c1 (centres undefined)	8%	4
COc1ccc(CN2CCOc3ccc(C(C)(O)CN(C)C)cc3C2)cc1C (centres undefined)	1.25%	16
COc1cccc(CC(=O)N2CCC(n3c(C)nc4ccc(F)cc43)CC2)c1	7.5%	6.25
FC(F)(F)c1cc(NCCc2ccccc2)nc(-c2ccccn2)n1	10%	9.75
O=S(=O)(c1ccc(Cl)cc1)N1CCN(C(=S)NCc2ccco2)CC1	0%	12
CCOc1ccc2cc(-c3nn(CC4CCN(C)CC4)c4ncnc(N)c34)ccc2c1	1.75%	15.8
CC(Oc1cccc(Cl)c1)C(=O)Nc1ccc2oc(-c3ccncc3)nc2c1 (centres undefined)	20%	4.25
CCCCc1ccc(NC(=O)Nc2ccc(O[C@H]3CCCC[C@@H]3N(C)c3ccccc3)c(F)c2)cc1	0%	4.25
O=C(Nc1nnc(-c2ccc(Cl)s2)o1)c1ccc(Cl)s1	27.8%	42
Cc1nc(-c2ccccn2)nc(NCCc2ccc(S(C)(=O)=O)cc2)c1Cl	13%	0
CC(=O)Nc1ccc(-c2noc(CC3CCCN(Cc4cccc(F)c4C)C3)n2)cc1 (centres undefined)	10.2%	0.5
CNC(=O)CNc1nc(-c2ccccn2)nc2scc(-c3ccccc3)c12	9.5%	3.75
c1cc(C2=NCCN2)cc(-c2cc(-c3ccc(C4=NCCN4)cc3)no2)c1	5.5%	0
O=C(c1[nH]nc2c1CCCC2)N1CCN(Cc2ccc3c(c2)OCO3)CC1	9.75%	16.2

Structure (SMILES)	growth inhibition [1]	growth inhibition [2] [%]
O=C(NCCN1CCCC1)c1cc(NCCN2CCOCC2)nc2ccc(Cl)cc12	4.5%	0
Cc1ccc2nc(Cl)c(CNCc3cccs3)cc2c1	0%	2.25
COC(=O)c1cccc2oc(-c3cccc(OC)c3NC(=O)c3cc(-c4ccccc4)on3)nc12	7.5%	0
CCN(CC)S(=O)(=O)c1ccc(Cl)c(C(=O)Nc2ccc3nc(C)sc3c2)c1	0.5%	9.75
CNc1cc(C)nc(C2CN(C(=O)c3n[nH]c4ccccc34)CCO2)c1 (centres undefined)	5.75%	4.5
COc1cccc2c(C)nc(N=C(N)N)nc12	10%	20.8
CS(=O)(=O)N1CCC(Cn2nc(Cc3cccc4ccccc34)c3c(N)ncnc32)CC1	11.2%	22
Cc1ccccc1C(=O)N1N=C(Nc2ccccc2)SC1(C)C	10.5%	16
c1ccc(Oc2ccc(-c3cc(N4CCNCC4)[nH]n3)cc2)cc1	0%	4
Cc1cc(Nc2ccc(C(F)(F)F)cc2)n2ccnc2n1	12.2%	1
FC(F)(F)c1cccc(-c2nc3c(NCc4ccncc4)nccc3[nH]2)c1	38%	4
O=C(CN1CCOCC1)Nc1ccc2ncnc(Nc3ccc(OCc4cccc(F)c4)c(Cl)c3)c2c1	8.25%	15.8
C[C@H](C(N)=O)N1CCCC[C@H]1c1ccc(OCc2cccc(F)c2)cc1	6.5%	10
COc1ccc(C(=N)N)cc1-c1cn(-c2ccc(C(=N)N)cc2)nn1	51.8%	0
FC(F)(F)c1cnc(Sc2nnc(-c3ccncc3)o2)c(Cl)c1	3.5%	0
c1ccc(Oc2ccc(-c3cc(N4CCOCC4)[nH]n3)cc2)cc1	4.25%	8
O=C(Nc1cccc(Cl)c1)c1cnc(N2CCN(c3ccncc3)CC2)c(Cl)c1	0.75%	1.5
COc1ccc(Cn2cnc3c(-c4ccco4)nc(Cl)nc32)cc1	15.8%	17.8
CCc1nc2ccc(Cl)cn2c1C(=O)NCc1ccc(N2CCC(c3ccc(OC(F)(F)F)cc3)CC2)cc1	10.2%	2.25
CCC(NC(=O)c1ccccc1NC(=O)c1ccc(C)cc1)C(=O)OC (centres undefined)	10%	5.75
COC(=O)C1=C(C)NC(C)=C(C(=O)OC(C)C)C1c1cccc2nonc12 (centres undefined)	10.8%	11
COc1cc(C(F)(F)F)nc2ccc(C)c(N)c12	6.75%	14.5
O=[N+]([O-])c1cn2c(n1)OC[C@@H](OCc1ccc(OC(F)(F)F)cc1)C2	9%	10.2
CC(C)C(Oc1cccc2ccccc12)C(=O)O (centres undefined)	23.2%	4.25
